Measured values taken from the supplement of paper PMC6555819.

Tests used:
Test in all cases: PBM binding z-score (relative to random genomic background probes); higher = stronger binding; sequences stand for … in GC…GCGATTGACAGCGTAGAATGAAGG
[1] = test system: FXR:RXRa (NR concentration 270 nM, RXRa partner concentration 90 nM)
Procedure, shortened: (§1)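 The probes on custom Agilent 4×180K protein-binding microarrays were double-stranded, with 34-nt variable regions bearing direct-repeat seeds, single-nucleotide variants, half-site ablations and random human genomic background sequences. Incubation lasted 1 h with ligand-free nuclear receptor dimers in PBS pH 7.4, 2% milk, 0.02% Triton X-100, 1 mM DTT, 0.2 mg/mL BSA and 0.4 mg/ml salmon testes DNA. Antibodies against each partner (one per run) detected bound dimers, and fluorescence scans were regression-normalized. Binding z-scores take the random background probes as reference.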

[2] = test system: LXRa:RXRa (NR concentration 270 nM, RXRa partner concentration 90 nM)
Procedure, shortened: as §1

[3] = test system: LXRa homodimer (NR concentration 270 nM)
Procedure, shortened: as §1

[4] = test system: LXRb:RXRa (NR concentration 270 nM, RXRa partner concentration 90 nM)
Procedure, shortened: as §1

[5] = test system: LXRb homodimer (NR concentration 270 nM)
Procedure, shortened: as §1

[6] = test system: PPARa:RXRa (NR concentration 270 nM, RXRa partner concentration 90 nM)
Procedure, shortened: as §1

[7] = test system: PPARg:RXRa (NR concentration 180 nM, RXRa partner concentration 90 nM)
Procedure, shortened: as §1

[8] = test system: PPARg:RXRa 270nM:90nM, anti-RXR (NR concentration 270 nM, RXRa partner concentration 90 nM)
Procedure, shortened: as §1

[9] = test system: PPARg:RXRa 30nM:10nM, anti-RXR (NR concentration 30 nM, RXRa partner concentration 10 nM)
Procedure, shortened: as §1

[10] = test system: PPARg:RXRa 90nM:30nM, anti-RXR (NR concentration 90 nM, RXRa partner concentration 30 nM)
Procedure, shortened: as §1

[11] = test system: PPARg:RXRa DBDmut IVT, anti-RXR (DBD mutation: RXRa K156A/R161A, NR concentration 270 nM, RXRa partner concentration 90 nM)
Procedure, shortened: as §1

[12] = test system: PPARg:RXRa IVT, anti-PPARg (NR concentration 270 nM, RXRa partner concentration 90 nM)
Procedure, shortened: as §1

[13] = test system: PPARg DBDmut:RXRa IVT, anti-PPARg (DBD mutation: PPARg1 K132A/R137A, NR concentration 270 nM, RXRa partner concentration 90 nM)
Procedure, shortened: as §1

[14] = test system: PPARg DBDmut IVT, anti-PPARg (DBD mutation: PPARg1 K132A/R137A, NR concentration 270 nM)
Procedure, shortened: as §1

[15] = test system: PPARg homodimer (NR concentration 180 nM)
Procedure, shortened: as §1

[16] = test system: PXR:RXRa (NR concentration 270 nM, RXRa partner concentration 90 nM)
Procedure, shortened: as §1

[17] = test system: PXR homodimer (NR concentration 270 nM)
Procedure, shortened: as §1

[18] = test system: RARa:RXR (NR concentration 270 nM, RXRa partner concentration 90 nM)
Procedure, shortened: as §1

[19] = test system: RARa homodimer (NR concentration 270 nM)
Procedure, shortened: as §1

[20] = test system: RARb:RXRa (NR concentration 270 nM, RXRa partner concentration 90 nM)
Procedure, shortened: as §1

Sequence | PBM binding z-score [1] | PBM binding z-score [2] | PBM binding z-score [3] | PBM binding z-score [4] | PBM binding z-score [5] | PBM binding z-score [6] | PBM binding z-score [7] | PBM binding z-score [8] | PBM binding z-score [9] | PBM binding z-score [10] | PBM binding z-score [11] | PBM binding z-score [12] | PBM binding z-score [13] | PBM binding z-score [14] | PBM binding z-score [15] | PBM binding z-score [16] | PBM binding z-score [17] | PBM binding z-score [18] | PBM binding z-score [19] | PBM binding z-score [20]
CCTACTGGGCCAAGGTCATTCATCAGTCAAAGCA | 3.63 | 3.65 | 1.71 | 3.07 | 0.00532 | 4.07 | 3.93 | 4.44 | 1.62 | 3.51 | 4 | 4.59 | -0.258 | -0.0447 | 2.02 | 3.93 | 1.66 | 3.84 | 0.345 | 3.34
CATACAGTGTCAGCTAGGCCAGAGTAGGGACGGC | -0.279 | -0.284 | -0.667 | -0.652 | 0.0378 | -0.3 | 0.467 | -0.284 | -0.315 | -0.243 | -0.0696 | 0.608 | 0.171 | -0.0038 | -0.0558 | -0.453 | -0.457 | -0.228 | 0.038 | 1.04
TCAGACAGGTGAAGGTAACTTAGGTACGCAGTCG | 1.16 | 2.01 | -0.079 | 1.41 | -0.0603 | 1.46 | 0.846 | 2.45 | 4.08 | 3.11 | 2.71 | 1.37 | 0.399 | 0.159 | 1.08 | 0.989 | 0.206 | 1.27 | 0.365 | 1.15
AGAATGAGGTTATTAAGAACAGGGAATTGCGGTC | 1.53 | 1.45 | 0.11 | 1.22 | 0.0569 | 2.3 | 1.53 | 1.67 | 0.448 | 1.02 | 3.07 | 2.57 | 0.828 | 0.0753 | 0.538 | 1.13 | 0.548 | 1.32 | 0.488 | 1.4
CCGACTGGGGCAGAAACGTTACCATACCATCCGG | -0.564 | -0.949 | -0.452 | -0.779 | -0.864 | -1 | 0.724 | -0.373 | -0.314 | -0.369 | 1.22 | 0.558 | -0.521 | -0.904 | -0.18 | -0.851 | -0.758 | -0.735 | 0.0145 | -0.053
CCTACTGGGCCAAAAAGGTCATTGGTGCCGATAA | 3.94 | 4.46 | 3.31 | 4.08 | 0.197 | 4.67 | 3.1 | 4.12 | 1.19 | 3.34 | 3.78 | 4.13 | -0.644 | -0.94 | 3.28 | 4.9 | 5.2 | 5.26 | 0.489 | 4.07
CATCCTAGGTCAGGGCCAGTATAGGAGGAACGTT | 2.24 | 2.03 | 0.118 | 1.17 | -0.0238 | 2.75 | 1.89 | 2.19 | 0.615 | 1.34 | 3.29 | 3.82 | 0.575 | -0.518 | 1.36 | 0.842 | -0.294 | 1.65 | 0.477 | 3.65
GCTCGGAGGACAAGCTCAGAGCTTTGTCCGTAGA | -0.583 | -0.885 | -0.935 | -0.784 | -0.639 | -0.425 | -1.69 | -1.3 | -1.5 | -1.33 | -0.93 | -0.339 | -0.667 | -0.738 | -0.886 | -0.742 | -0.896 | -0.828 | -1.84 | 0.862
ACTAGCAGGCCGAGTTTGGGTCACTCAAACAAAG | -0.115 | -0.146 | -0.389 | 0.653 | -0.928 | 1.21 | -0.2 | -0.103 | -0.644 | -0.461 | -0.462 | 0.793 | -0.125 | -0.727 | -0.382 | 0.617 | -0.458 | 1.21 | -1.01 | 1.29
ATCGAAAGGTCGAGGTGCGTATAGAGAAAGGGAA | 3.98 | 3.27 | -0.147 | 2.47 | 0.277 | 4.37 | 2.48 | 3.13 | 1.09 | 2.17 | -0.194 | 1.03 | 0.819 | 0.0547 | 1.09 | 2.33 | 0.0206 | 3.2 | 0.4 | 3.98
CCTCGGAGGACAACAGGAGGTCAGTGCTGCCAGA | 0.821 | 1.62 | 1.58 | 1.15 | -0.378 | 1.62 | 0.333 | 0.375 | -0.857 | -0.495 | -0.0147 | 0.469 | -1.04 | -1.78 | 0.702 | 1.78 | 0.131 | 2.05 | 0.116 | 2.92
GCCTACGGGTCAAAGGTTATAGCATGAATAGAAT | 7.04 | 5.56 | 0.447 | 5.59 | -0.175 | 6.6 | 10.4 | 8.66 | 7.8 | 9.24 | 2.12 | 4.99 | 1.03 | 0.485 | 1.95 | 6.12 | 0.219 | 8.24 | 0.254 | 4.34
CCTACTGGGCTAAGGTCATTGATCAGTCAAAGCA | 3.85 | 3.94 | 1.87 | 3.49 | -0.0794 | 4.26 | 3.54 | 4.28 | 1.41 | 3.47 | 2.72 | 2.94 | -0.43 | -0.707 | 2.17 | 4.1 | 1.25 | 4.17 | -0.024 | 3.5
CGAACTAGGTCAAGGACCGTGAATCTCCGCACGC | 3.28 | 2.1 | -0.026 | 1.26 | -0.781 | 4.64 | 7.76 | 6.89 | 4.37 | 6.74 | 7.68 | 8.18 | 4.94 | 0.945 | 0.756 | 0.773 | -0.365 | 1.63 | -0.219 | 3.8
